Here are results for 49 compounds from PubChem BioAssay AID485281 (National Center for Advancing Translational Sciences (NCATS), 2010).

The campaign covered roughly 350,000 compounds. About 260 (0.074%) were called active. About 8% were inconclusive and are not listed. The call rests on the fitted dose curve; in most records, active means well fitted inhibition curve with a large enough effect; inconclusive means small, poorly fitted or top-dose-only effect; inactive means no such curve, though single readings can be large or run the other way. Only a selection was taken, and actives are over-represented in it overall.
On the % scale 0 is the no-effect control and ±100 the full control effect; potency means the concentration at half of the fitted maximal effect.

Sequence of Ferritin light chain (Equus caballus) (P02791 2-175 limits assumed): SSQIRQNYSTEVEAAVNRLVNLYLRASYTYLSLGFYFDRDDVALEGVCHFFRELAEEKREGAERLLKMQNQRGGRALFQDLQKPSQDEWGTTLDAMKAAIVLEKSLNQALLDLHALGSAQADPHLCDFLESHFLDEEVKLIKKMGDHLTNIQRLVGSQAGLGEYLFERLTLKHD

The target of this assay is Ferritin light chain (Equus caballus) (UniProt P02791). Kind of assay: qHTS Assay for Identification of Novel General Anesthetics. Further: nearly all actives have a fitted effect of over 20% in size. As to conditions: apoferritin/1-aminoanthracene competitive binding, fluorescence; series mostly up to 77.5 µM; activity change, negative = displacement: at the top concentration. From the text:
Source: NIH Chemical Genomics Center [NCGC]
Assay Submitter: Roderic Eckenhoff, University of Pennsylvania
Screening Center PI: Christopher P. Austin, NIH
Probe Development: NIH Chemical Genomics Center [NCGC]
Anesthetic development has remained a largely empirical process. There are growing concerns about the cognitive effects of known general anesthetics and acceleration of the onset of neurodegenerative disease. The compounds' toxicity and multiple specific binding targets in the mammalian brain [4] has made them less attractive as drug leads. In this assay, a GABAergic mimetic model system, apoferritin and a profluorescent 1-aminoanthracene ligand (1-AMA), was used to construct a competitive binding assay for identification of novel general anesthetics. The assay was validated for 1-AMA using other known anesthetics, such as isoflurane (CID:3763) and propofol (CID: 4943), [6].
[1] S.L. Bianchi, T. Tran, C. Liu, S. Lin, Y. Li, J.M. Keller, R.G. Eckenhoff, and M.F. Eckenhoff, Brain and behavior changes in 12-month-old Tg2576 and nontransgenic mice exposed to anesthetics. Neurobiol Aging 29 (2008) 1002-10.
[2] Z. Xie, Y. Dong, U. Maeda, R.D. Moir, W. Xia, D.J. Culley, G. Crosby, and R.E. Tanzi, The inhalation anesthetic isoflurane induces a vicious cycle of apoptosis and amyloid beta-protein accumulation. J Neurosci 27 (2007) 1247-54.
[3] P. Honegger, and J.M. Matthieu, Selective toxicity of the general anesthetic propofol for GABAergic neurons in rat brain cell cultures.
[4] M.F. Eckenhoff, K. Chan, and R.G. Eckenhoff, Multiple specific binding targets for inhaled anesthetics in the mammalian brain. J Pharmacol Exp Ther 300 (2002) 172-9.
[5] C.A. Butts, J. Xi, G. Brannigan, A.A. Saad, S.P. Venkatachalan, R.A. Pearce, M.L. Klein, R.G. Eckenhoff, and I.J. Dmochowski, Identification of a fluorescent general anesthetic, 1-aminoanthracene. Proc Natl Acad Sci U S A 106 (2009) 6501-6.
[6] W.A. Lea, J. Xi, A. Jadhav, L. Lu, C.P. Austin, A. Simeonov, and R.G. Eckenhoff, A high-throughput approach for identification of novel general anesthetics. PLoS One 4 (2009) e7150.
Three uL of reagents (free 1-AMA (50% saturated solution of 1-aminoanthracene
in PBS) in columns 3, 4 as negative control and 1-AMA/apoferritin mixture (10 uM horse-spleen apoferritin in 50% saturated 1-aminoanthracene in PBS) in columns 1, 2, 5-48) was dispensed into 1536-well Greiner black assay plates. Compounds (23 nL) were transferred via Kalypsys pintool equipped with 1,536-pin array (10 nL slotted pins, V&P Scientific, San Diego, CA). Titration of the positive control, propofol, were delivered via pin transfer from separate control plates to the 2nd column of each assay plate. The starting concentration of the control, dissolved in DMSO, was at 160 mM, followed by two-fold dilution points in duplicate, for a total of 16 concentrations. The plates were incubated for 10 min at room temperature, and then read on an EnVision HTS multilabel reader (Perkin-Elmer, Waltham, MA) (end point read, 3 min/plate) using Fura2 BFP excitation filter (380 nm, bandwidth 10 nm) and fluorescein emission filter (535 nm, bandwidth 25 nm) set. A LANCE/DELFIA dichroic mirror with a cutoff wavelength at 400 nm was used to maximize signal accuracy and strength. Vehicle-only plates, with DMSO being pin-transferred to the entire column 5-48 compound area, were inserted uniformly at the beginning and the end of each library in order to monitor for and record any shifts in the background. Activity was computed as the normalized fluorescence response relative to free 1-AMA and 1-AMA/apoferritin complex values. Concentration-effect relationships were derived by using curve fitting algorithms developed in-house (http://ncgc.nih.gov/pub/openhts/). A four parameter Hill equation was fitted to the concentration-response data by minimizing the residual error between the modeled and observed responses.
Background: Quantitative high-throughput screening tests each substance at several concentrations.
With `CCN(CC)c1ccc(NC(=O)CN2CCN(CC(=O)Nc3ccc(Cl)cc3)CC2)cc1`, the “activity change, negative = displacement” value is -11% (inactive).

As to `Cc1ccc(NC(=O)CSc2nc3c([nH]c4ccccc43)c(=O)n2-c2ccccc2)c(C)c1`, the “activity change, negative = displacement” value is -3.33% (inactive).

For `CCCNC(=O)c1ccc2c(c1)ncn2-c1ccc(C)cc1C`, the “activity change, negative = displacement” value was -7.08% (inactive).

Consider `COc1ccc2c(c1)CCc1c(C(=O)Nc3cc(C)ccc3O)noc1-2`, for which the “activity change, negative = displacement” value is -8.63% (inactive).

Regarding `COc1cccc(Cn2c(SCc3ccc(C(=O)N4CCC(C)CC4)cc3)nc3ccncc32)c1`, the “activity change, negative = displacement” value was 72.3% (inactive).

On to `COc1ccc(Nc2ncc3c(n2)CCN(C(=O)OC(C)(C)C)C3)cc1`, for which the “activity change, negative = displacement” value was -0.4% (inactive).

As for `CCOC(=O)c1ccc(NC(=O)c2c(NCc3cccs3)sc3c2CCCC3)cc1`, the “activity change, negative = displacement” value was 7.21% (inactive).

As for `CSc1ccc(C2c3c(oc4ccccc4c3=O)C(=O)N2CCCN2CCOCC2)cc1` (centres undefined), the “activity change, negative = displacement” value was -3.91% (inactive).

For `Nc1ccc(C(=O)OCC(=O)NC2CCCc3ccccc32)cc1[N+](=O)[O-]` (centres undefined), the Potency is 20 µM (active).

Consider `COc1ccc(C2Sc3ccccc3NC3=C2C(=O)c2ccccc23)c(OC)c1OC` (centres undefined), for which the “activity change, negative = displacement” value is -0.239% (inactive).

On to `COc1ccc(CCN2C(=O)N(c3cccc(OC)c3)C(=O)C2CC(=O)Nc2ccccc2)cc1` (centres undefined), for which the “activity change, negative = displacement” value is 85.6% (inactive).

Regarding `O=C(c1ccc(Br)cc1)N(Cc1cccs1)c1ccc(F)cc1`, the “activity change, negative = displacement” value was 8.94% (inactive).

Regarding `O=S(=O)(NCCc1nnc2ccc(SCc3ccc(Cl)cc3Cl)nn12)c1ccccc1`, the Potency is 17.8 µM (active).

As for `CN1CCN(c2oc(-c3ccc(COc4ccc(Cl)cc4)o3)nc2C#N)CC1`, the “activity change, negative = displacement” value is -7.72% (inactive).

On to `O=C(O)c1c(CNCc2cccc(F)c2)c2ccccc2n1Cc1ccccc1`, for which the “activity change, negative = displacement” value was -21.5% (inactive).

On to `Cc1cccc(OCC(=O)Nc2ccccc2F)c1`, for which the “activity change, negative = displacement” value is -10.1% (inactive).

With `Cc1cccc(NC(=O)C2CCN(S(=O)(=O)c3c(C)noc3/C=C/c3ccco3)CC2)c1`, the “activity change, negative = displacement” value is -8.73% (inactive).

Consider `COc1ccc(NC(=O)c2ccco2)cc1NC(=O)COc1ccc(C)c(C)c1`, for which the “activity change, negative = displacement” value was -12.7% (inactive).

As to `Cc1cccc(C(=O)Nc2ccc(-c3nc4ccccc4s3)c(C)c2)c1`, the “activity change, negative = displacement” value was -9.88% (inactive).

For `Cc1c(NC(=S)NCc2ccc(F)cc2)cccc1[N+](=O)[O-]`, the “activity change, negative = displacement” value was -8.7% (inactive).

As to `COc1ccc(-n2ccn(CC(=O)Nc3ccc(C)c(C)c3)c(=O)c2=O)cc1OC`, the “activity change, negative = displacement” value was -4.83% (inactive).

Turning to `COC(=O)c1ccc(NC(=O)CCc2c(C)nn(-c3ccc(N4CCCC4)nn3)c2C)cc1`, the “activity change, negative = displacement” value was -7.89% (inactive).

Consider `O=C(Nc1ccccc1N1CCCC1)c1ccc2ccccc2c1`, for which the “activity change, negative = displacement” value was -13.8% (inactive).

In the case of `COc1cc(OC)c(C(=O)N2CCCC2)cc1OC`, the “activity change, negative = displacement” value was -10.8% (inactive).

Take `Cc1ccc(S(=O)(=O)NCCc2nnc3ccc(SCc4cccnc4)nn23)cc1`: the “activity change, negative = displacement” value is -11.4% (inactive).

For the compound `COc1ccc(C2C(=O)N(C3CCCCC3)CC(=O)N2Cc2ccccc2Cl)cc1OC` (centres undefined), the “activity change, negative = displacement” value was -5.68% (inactive).

Turning to `O=C(Cn1nc(C(F)(F)F)c2c1CCCC2)Nc1ccc(Cl)cc1`, the “activity change, negative = displacement” value is -13.6% (inactive).

Take `COc1ccc(N2CCN(C(=O)C3CCCN(C(=O)c4cc5sccc5n4C)C3)CC2)cc1` (centres undefined): the “activity change, negative = displacement” value was 37% (inactive).

Take `COc1ccc(OC)c(NC(=O)/C=C/c2ccc(C)o2)c1`: the “activity change, negative = displacement” value was -9.12% (inactive).

As to `COc1ccc(-c2cn3c(C)c(C(=O)Nc4cc(C)cc(C)c4)sc3n2)cc1`, the “activity change, negative = displacement” value is 1.93% (inactive).

As to `COc1ccc(CC(=O)NCCc2sc3nc(-c4ccc(OC)cc4)nn3c2C)cc1`, the “activity change, negative = displacement” value is 4.35% (inactive).

For `CCOC(=O)c1cnc2c(C)cc(C)cc2c1Nc1ccc(N2CCOCC2)cc1`, the “activity change, negative = displacement” value was -13.5% (inactive).

`CCC(=O)N1c2ccccc2CC1C(=O)N1CCN(c2ccccc2F)CC1` (centres undefined): the “activity change, negative = displacement” value is -12.2% (inactive).

As to `CC1Cc2ccccc2N1C(=O)CSc1nnc(C2CC2)n1C` (centres undefined), the “activity change, negative = displacement” value is -5.61% (inactive).

As for `CC(C)c1ccc(NC(=O)Cn2c3ncccc3c(=O)n2-c2ccccc2)cc1`, the “activity change, negative = displacement” value is 2.35% (inactive).

As for `CC(Nc1ccc(-c2nc(-c3ccco3)no2)cc1[N+](=O)[O-])c1ccccc1` (centres undefined), the “activity change, negative = displacement” value is -15.1% (inactive).

For the compound `COc1ccc(-c2noc(CSc3nc4ccc(C)cc4[nH]3)n2)cc1`, the “activity change, negative = displacement” value was -17.7% (inactive).

As for `Cc1cccc2nc(-c3ccc(Cl)s3)c(Nc3ccc4c(c3)OCCO4)n12`, the “activity change, negative = displacement” value was 58.8% (inactive).

On to `CCOCCc1nn2c(=O)cc(COC(=O)CNC(=O)c3ccc(C(C)(C)C)cc3)nc2s1`, for which the “activity change, negative = displacement” value is -16.9% (inactive).

Take `Cc1ccc(-c2cc(N)n(Cc3cccc(Cl)c3)n2)cc1`: the “activity change, negative = displacement” value was -0.129% (inactive).

With `COc1ccc(CNC(=O)Cc2coc3ccc(C(C)C)cc23)cc1`, the “activity change, negative = displacement” value is 3.71% (inactive).

Consider `CC(=O)c1cccc(NC(=O)c2nc(-c3ccccc3)n(-c3cccc(C)c3)n2)c1`, for which the “activity change, negative = displacement” value is -12% (inactive).

Consider `CCOc1ccc(C(=O)Nc2ccc3nc4c(c(Nc5ccccc5OC)c3c2)CCCC4)cc1`, for which the “activity change, negative = displacement” value is -7.47% (inactive).

Consider `O=C1CCCc2cc(S(=O)(=O)N3CCCC(C(=O)NCc4ccccc4)C3)ccc2N1` (centres undefined), for which the “activity change, negative = displacement” value is -3.62% (inactive).

For `Nc1nonc1C(=O)NCCc1ccccc1`, the Potency is 17.8 µM (active).

For `CCCn1c2ccccc2c2cnn(CC(=O)NCC3CCN(Cc4ccc(C)cc4)CC3)c(=O)c21`, the “activity change, negative = displacement” value is 2.12% (inactive).

As to `COc1ccc(-c2noc(-c3ccc(N4CCN(c5ccccc5)CC4)c([N+](=O)[O-])c3)n2)cc1OC`, the “activity change, negative = displacement” value was -8.01% (inactive).

Consider `COc1ccc(OCC(=O)Nc2cccc(C(=O)OCc3cc(=O)n4nc(C)sc4n3)c2)cc1`, for which the “activity change, negative = displacement” value was 52.4% (inactive).

`COc1ccc(Br)cc1C1CC(=O)Nc2c1c(C)nn2-c1nc(C)cc(C)n1` (centres undefined): the “activity change, negative = displacement” value was 3.29% (inactive).
